Reference: PubChem BioAssay (NCATS)
Results filed as inconclusive are left out. This is one part of the list. Calls of active or inactive are those of the source. Unless noted, the call rests on the fitted dose curve; in most records, active means well fitted curve in the direction sought with a large enough effect; inconclusive means small, poorly fitted or top-dose-only effect, or another doubt; inactive means no such curve, though single readings can be large; an effect the other way counts as inactive or inconclusive.

What was measured:
[1] = biological target: Cytochrome P450 2C9 (Homo sapiens) (UniProt P11712); test: Cytochrome P450 family 2 subfamily C member 9 (CYP2C9) small molecule antagonists: luciferase biochemical (cell-free) qHTS assay (AID 1645842; active means well fitted curve in the direction sought with a large enough effect in the repeat runs; an effect the other way counts as inactive or inconclusive; further: nearly all actives have a fitted effect of over 55% in size; further: potency means the concentration at half of the fitted maximal effect)
Sequence of Cytochrome P450 2C9 (Homo sapiens) (P11712 whole entry, looked up): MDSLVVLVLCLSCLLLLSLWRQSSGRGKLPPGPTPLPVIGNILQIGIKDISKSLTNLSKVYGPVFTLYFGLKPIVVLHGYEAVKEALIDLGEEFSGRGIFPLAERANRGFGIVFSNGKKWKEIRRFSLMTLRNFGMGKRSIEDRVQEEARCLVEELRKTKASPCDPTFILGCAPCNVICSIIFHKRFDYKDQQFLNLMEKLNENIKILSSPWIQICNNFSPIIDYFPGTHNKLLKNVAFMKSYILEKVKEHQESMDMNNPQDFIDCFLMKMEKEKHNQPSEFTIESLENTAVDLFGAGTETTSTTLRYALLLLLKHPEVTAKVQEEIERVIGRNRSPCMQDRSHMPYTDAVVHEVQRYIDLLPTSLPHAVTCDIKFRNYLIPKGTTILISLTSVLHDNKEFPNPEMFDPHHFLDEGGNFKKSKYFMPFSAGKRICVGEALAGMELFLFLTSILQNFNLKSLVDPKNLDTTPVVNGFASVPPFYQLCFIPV
Method in brief: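 Luminescence, after 20 min with luciferin detection reagent, reflected CYP2C9 turnover during a 1 h NADPH-driven reaction at 37C. Enzyme-substrate mix contained 0.4% bovine serum albumin and was preincubated with compound 10 min at room temperature.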

[2] = biological target: Phosphoglycerate kinase, glycosomal (Trypanosoma brucei brucei) (UniProt P07378); test: qHTS for inhibitors of Phosphogylcerate Kinase: Hit Validation Screen (AID 686980); details: TbPGK coupled GAPDH assay, Kinase-Glo luminescence; further: potency means the concentration at half of the fitted maximal effect; nearly all actives have a fitted effect of over 65% in size
Method in brief: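 Luminescent ATP detection (Kinase-Glo Plus) follows a 60-minute room-temperature incubation, with wells lacking PGK as controls. Buffer: 100 mM TEA (pH 7.6), 5 mM MgCl2, 0.01% Tween-20. Coupling enzyme GAPDH (100 nM final) supplies unstable 1,3-BPG in-well.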

[3] = biological target: DNA polymerase iota (Homo sapiens) (UniProt Q9UNA4); test: qHTS for Inhibitors of Polymerase Iota: Confirmatory Assay for Cherry-picked Compounds (AID 720496); details: Pol iota primer extension, TAMRA/BHQ fluorescence; further: potency means the concentration at half of the fitted maximal effect
Sequence of DNA polymerase iota (Homo sapiens) (Q9UNA4 whole entry, looked up): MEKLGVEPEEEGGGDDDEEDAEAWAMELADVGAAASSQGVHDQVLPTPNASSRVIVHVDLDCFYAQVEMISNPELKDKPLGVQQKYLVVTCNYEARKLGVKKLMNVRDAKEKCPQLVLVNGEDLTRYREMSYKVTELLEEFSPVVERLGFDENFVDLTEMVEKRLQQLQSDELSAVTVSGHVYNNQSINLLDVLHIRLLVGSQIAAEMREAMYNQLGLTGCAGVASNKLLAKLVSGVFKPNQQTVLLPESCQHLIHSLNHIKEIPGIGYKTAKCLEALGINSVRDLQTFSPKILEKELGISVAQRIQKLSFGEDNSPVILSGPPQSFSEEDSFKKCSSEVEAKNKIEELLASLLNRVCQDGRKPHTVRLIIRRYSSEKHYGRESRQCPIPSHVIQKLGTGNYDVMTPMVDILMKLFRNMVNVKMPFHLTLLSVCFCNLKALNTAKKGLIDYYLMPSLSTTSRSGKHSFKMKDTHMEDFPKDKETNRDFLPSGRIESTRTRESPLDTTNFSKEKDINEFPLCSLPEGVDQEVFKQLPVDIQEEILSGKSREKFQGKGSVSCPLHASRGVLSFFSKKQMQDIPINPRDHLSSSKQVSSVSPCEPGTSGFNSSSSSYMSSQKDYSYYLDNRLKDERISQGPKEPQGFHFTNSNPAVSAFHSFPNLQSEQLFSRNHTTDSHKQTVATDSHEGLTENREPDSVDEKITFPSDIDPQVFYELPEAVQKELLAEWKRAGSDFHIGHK
Method in brief: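 Read-out is TAMRA fluorescence (525 nm excitation, 598 nm emission) at 0 and 10 min. It reflects strand displacement from a BHQ-2-quenched template by 10 nM Pol iota, with 50 nM final substrate after 15 min compound preincubation.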

[4] = biological target: DNA polymerase kappa (Homo sapiens) (UniProt Q9UBT6); test: qHTS for Inhibitors of Polymerase Kappa: Confirmatory Assay for Cherry-picked Compounds (AID 720501); details: purified Pol-kappa, fluorescent strand-displacement substrate; further: potency means the concentration at half of the fitted maximal effect
Sequence of DNA polymerase kappa (Homo sapiens) (Q9UBT6 whole entry, looked up): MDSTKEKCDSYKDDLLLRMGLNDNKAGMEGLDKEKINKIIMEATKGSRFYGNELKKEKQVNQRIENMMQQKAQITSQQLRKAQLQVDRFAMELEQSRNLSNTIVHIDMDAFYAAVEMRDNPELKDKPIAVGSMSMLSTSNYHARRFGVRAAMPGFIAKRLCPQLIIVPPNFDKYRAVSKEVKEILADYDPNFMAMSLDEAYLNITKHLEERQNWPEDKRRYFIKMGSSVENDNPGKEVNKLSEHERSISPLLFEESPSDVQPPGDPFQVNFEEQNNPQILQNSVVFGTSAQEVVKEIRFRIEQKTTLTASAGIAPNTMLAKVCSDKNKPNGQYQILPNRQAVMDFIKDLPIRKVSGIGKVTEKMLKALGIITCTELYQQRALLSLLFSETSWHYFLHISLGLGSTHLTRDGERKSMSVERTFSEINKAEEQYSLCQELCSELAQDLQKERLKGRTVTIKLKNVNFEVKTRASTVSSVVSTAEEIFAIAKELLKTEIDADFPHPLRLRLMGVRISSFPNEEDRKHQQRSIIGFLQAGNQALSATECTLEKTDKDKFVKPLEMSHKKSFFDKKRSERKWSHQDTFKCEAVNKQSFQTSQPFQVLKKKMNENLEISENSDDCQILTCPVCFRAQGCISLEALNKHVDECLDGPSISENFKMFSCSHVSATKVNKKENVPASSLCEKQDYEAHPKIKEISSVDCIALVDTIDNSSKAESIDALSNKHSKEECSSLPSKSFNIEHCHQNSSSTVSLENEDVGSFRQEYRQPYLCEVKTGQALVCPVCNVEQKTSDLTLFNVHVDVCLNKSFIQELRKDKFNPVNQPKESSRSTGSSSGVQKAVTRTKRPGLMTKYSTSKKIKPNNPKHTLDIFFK
Method in brief: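 10 nM human Pol-kappa was preincubated with compound 15 min at room temperature, then 50 nM (final) primer/template substrate with TAMRA-labeled reporter strand and BHQ-2-labeled template added. Fluorescence (Ex 525, Em 598 nm) read at 0 and 10 min.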

[5] = biological target: DNA polymerase eta (Homo sapiens) (UniProt Q9Y253); test: qHTS for Inhibitors of Polymerase Eta: Confirmatory Assay for Cherry-picked Compounds (AID 720502); details: Pol eta primer extension, TAMRA/BHQ fluorescence, 10 min; further: potency means the concentration at half of the fitted maximal effect
Method in brief: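 Readout: TAMRA dequenching, ex 525/em 598 nm, read at 0 and 10 min. Enzyme: 10 nM human Pol eta, preincubated with compound 15 min RT. Substrate: 50 nM final annealed primer/reporter/template duplex.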

[6] = biological target: Cytochrome P450 2D6 (Homo sapiens) (UniProt P10635); test: Cytochrome P450 family 2 subfamily D member 6 (CYP2D6) small molecule antagonists: luciferase biochemical (cell-free) qHTS assay (AID 1645840; active means well fitted curve in the direction sought with a large enough effect in the repeat runs; an effect the other way counts as inactive or inconclusive; further: series mostly up to about 57 µM; nearly all actives have a fitted effect of over 55% in size)
Sequence of Cytochrome P450 2D6 (Homo sapiens) (P10635 whole entry, looked up): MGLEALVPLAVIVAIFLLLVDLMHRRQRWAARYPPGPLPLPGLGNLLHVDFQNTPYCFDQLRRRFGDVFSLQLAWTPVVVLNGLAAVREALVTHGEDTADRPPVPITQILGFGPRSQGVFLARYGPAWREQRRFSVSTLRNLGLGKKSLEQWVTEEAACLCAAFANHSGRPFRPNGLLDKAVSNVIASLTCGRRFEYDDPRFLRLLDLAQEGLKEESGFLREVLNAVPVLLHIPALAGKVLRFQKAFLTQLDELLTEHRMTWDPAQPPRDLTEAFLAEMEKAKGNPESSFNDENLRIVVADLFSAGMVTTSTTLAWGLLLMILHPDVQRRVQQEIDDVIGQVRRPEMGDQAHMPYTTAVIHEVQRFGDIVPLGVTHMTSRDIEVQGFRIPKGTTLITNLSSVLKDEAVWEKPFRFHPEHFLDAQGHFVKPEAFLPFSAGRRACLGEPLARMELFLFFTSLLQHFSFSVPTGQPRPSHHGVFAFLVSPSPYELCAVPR
Method in brief: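 P450-Glo luminescent screen: recombinant CYP2D6 enzyme–proluciferin substrate mix preincubated with compound 10 min at room temperature, then NADPH regeneration added for 1 h at room temperature. Detection reagent added for 20 min; luciferin light read as relative luminescence units.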

[7] = biological target: Glutathione peroxidase 1 (Homo sapiens) (UniProt P07203); test: Primary qHTS Assay for Inhibitors of Recombinant Selenoprotein Glutathione Peroxidase 1 (GPX1) (AID 1845191); further: potency means the concentration at half of the fitted maximal effect; nearly all actives have a fitted effect of over 65% in size
Method in brief: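 GR-coupled assay: compounds preincubated 30 min at room temperature with GPX1, then reaction started with CHP; final 10 nM GPX1, 1 mM GSH, 0.5 mM CHP, 0.5 mM NADPH, 100 nM GR, 0.01% BSA, pH 7.5 Tris buffer. NADPH fluorescence (340/450 nm) read at 0 and 15 min.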

[8] = biological target: Phospholipid hydroperoxide glutathione peroxidase GPX4 (Homo sapiens) (UniProt P36969); test: Primary qHTS Assay for Inhibitors of Recombinant Selenoprotein Glutathione Peroxidase 4 (GPX4) (AID 1845192); further: nearly all actives have a fitted effect of over 65% in size
Sequence of Phospholipid hydroperoxide glutathione peroxidase GPX4 (Homo sapiens) (P36969 whole entry, looked up): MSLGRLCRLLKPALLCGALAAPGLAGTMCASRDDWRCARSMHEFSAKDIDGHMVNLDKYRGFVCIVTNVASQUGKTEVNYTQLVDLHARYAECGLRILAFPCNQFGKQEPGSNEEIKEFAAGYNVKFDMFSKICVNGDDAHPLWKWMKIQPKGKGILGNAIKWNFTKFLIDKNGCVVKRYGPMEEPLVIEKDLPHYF
Method in brief: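 GR-coupled assay: recombinant GPX4 preincubated 30 min with compound at room temperature; final 200 nM GPX4, 1 mM GSH, 0.5 mM cumene hydroperoxide, 0.5 mM NADPH, 100 nM GR, 0.01% BSA, pH 7.5 Tris. NADPH fluorescence (340/450 nm) read at 0 and 15 min.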

[9] = biological target: Cytochrome P450 3A4 (Homo sapiens) (UniProt P08684); test: Cytochrome P450 family 3 subfamily A member 4 (CYP3A4) small molecule antagonists: luciferase qHTS assay (AID 1645841; active means well fitted curve in the direction sought with a large enough effect in the repeat runs; an effect the other way counts as inactive or inconclusive; further: potency means the concentration at half of the fitted maximal effect; nearly all actives have a fitted effect of over 45% in size)
Method in brief: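 P450-Glo CYP3A4 enzyme with proluciferin substrate preincubated 10 min with compound at room temperature, then NADPH regeneration 1 h. Luciferin detection reagent added for 20 min; luminescence recorded. Ketoconazole positive control.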

[10] = biological target: N-terminal Xaa-Pro-Lys N-methyltransferase 1 (Homo sapiens) (UniProt Q9BV86); test: Confirmatory qHTS for Inhibitors of N-terminal methyltransferase 1 (NTMT1): MTaseGlo Assay (AID 1645874); further: nearly all actives have a fitted effect of over 65% in size; further: potency means the concentration at half of the fitted maximal effect
Sequence of N-terminal Xaa-Pro-Lys N-methyltransferase 1 (Homo sapiens) (Q9BV86 whole entry, looked up): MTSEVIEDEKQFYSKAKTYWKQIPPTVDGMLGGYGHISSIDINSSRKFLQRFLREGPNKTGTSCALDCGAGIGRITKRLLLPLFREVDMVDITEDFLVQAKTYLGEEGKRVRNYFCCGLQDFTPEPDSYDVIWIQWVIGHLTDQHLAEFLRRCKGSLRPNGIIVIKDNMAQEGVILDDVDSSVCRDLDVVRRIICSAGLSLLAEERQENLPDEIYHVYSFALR
Method in brief: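 Compounds are incubated with 125 nM NTMT1 and 100 uM SAM for 15 min before the SPKRIA peptide (1 uM) starts a 30 min room-temperature methylation. SAH is measured by coupled luciferase luminescence and curves fitted to a Hill equation.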

[11] = biological target: Rap guanine nucleotide exchange factor 3 (Homo sapiens) (UniProt O95398); test: Confirmatory qHTS for antagonist of cAMP-regulated guanine nucleotide exchange factor 3 (EPAC1) (AID 1645880); further: potency means the concentration at half of the fitted maximal effect; nearly all actives have a fitted effect of over 55% in size
Sequence of Rap guanine nucleotide exchange factor 3 (Homo sapiens) (O95398 whole entry, looked up): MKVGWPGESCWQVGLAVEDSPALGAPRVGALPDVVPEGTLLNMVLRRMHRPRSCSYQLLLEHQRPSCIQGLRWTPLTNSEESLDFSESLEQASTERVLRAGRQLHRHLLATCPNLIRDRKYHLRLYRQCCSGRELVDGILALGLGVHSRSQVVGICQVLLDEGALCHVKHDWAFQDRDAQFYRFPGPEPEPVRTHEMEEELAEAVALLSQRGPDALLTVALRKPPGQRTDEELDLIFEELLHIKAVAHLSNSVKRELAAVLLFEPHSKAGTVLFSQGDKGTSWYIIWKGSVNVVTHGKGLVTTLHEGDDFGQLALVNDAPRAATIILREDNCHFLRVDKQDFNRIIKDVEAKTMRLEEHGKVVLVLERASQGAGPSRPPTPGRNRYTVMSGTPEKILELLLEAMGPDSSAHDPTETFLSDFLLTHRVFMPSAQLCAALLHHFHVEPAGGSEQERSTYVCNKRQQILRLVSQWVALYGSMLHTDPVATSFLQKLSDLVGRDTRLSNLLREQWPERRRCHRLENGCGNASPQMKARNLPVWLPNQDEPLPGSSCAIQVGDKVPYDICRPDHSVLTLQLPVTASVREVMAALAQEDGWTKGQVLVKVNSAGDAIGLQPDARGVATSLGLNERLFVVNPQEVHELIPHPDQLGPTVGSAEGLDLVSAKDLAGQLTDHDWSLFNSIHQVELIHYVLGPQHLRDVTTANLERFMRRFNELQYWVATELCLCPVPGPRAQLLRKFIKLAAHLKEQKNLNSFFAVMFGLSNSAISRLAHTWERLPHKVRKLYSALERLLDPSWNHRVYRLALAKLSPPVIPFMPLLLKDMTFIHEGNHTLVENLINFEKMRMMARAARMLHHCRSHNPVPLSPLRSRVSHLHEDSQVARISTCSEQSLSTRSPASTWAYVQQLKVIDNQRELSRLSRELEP
Method in brief: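 Nucleotide exchange uses 100 nM EPAC1, 250 nM RAP1B-BODIPY-GDP and 50 uM GDP, with compounds in a concentration-titration series. After 5 min at room temperature, fluorescence (480 nm ex/540 nm em) is read every 5 min for 30 min. Data are normalized to control ATA and DMSO.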

[12] = biological target: Rap guanine nucleotide exchange factor 3 (Homo sapiens) (UniProt O95398); test: Confirmatory qHTS for agonist of cAMP-regulated guanine nucleotide exchange factor 3 (EPAC1) (AID 1645881);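 further: EPAC1 catalysed release of BODIPY-GDP from Rap1B seen as fluorescence loss; nearly all actives have a fitted effect of over 75% in size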
[13] = biological target: Rap guanine nucleotide exchange factor 4 (Homo sapiens) (UniProt Q8WZA2); test: Confirmatory qHTS for agonist of cAMP-regulated guanine nucleotide exchange factor 4 (EPAC2) (AID 1645884)
Sequence of Rap guanine nucleotide exchange factor 4 (Homo sapiens) (Q8WZA2 whole entry, looked up): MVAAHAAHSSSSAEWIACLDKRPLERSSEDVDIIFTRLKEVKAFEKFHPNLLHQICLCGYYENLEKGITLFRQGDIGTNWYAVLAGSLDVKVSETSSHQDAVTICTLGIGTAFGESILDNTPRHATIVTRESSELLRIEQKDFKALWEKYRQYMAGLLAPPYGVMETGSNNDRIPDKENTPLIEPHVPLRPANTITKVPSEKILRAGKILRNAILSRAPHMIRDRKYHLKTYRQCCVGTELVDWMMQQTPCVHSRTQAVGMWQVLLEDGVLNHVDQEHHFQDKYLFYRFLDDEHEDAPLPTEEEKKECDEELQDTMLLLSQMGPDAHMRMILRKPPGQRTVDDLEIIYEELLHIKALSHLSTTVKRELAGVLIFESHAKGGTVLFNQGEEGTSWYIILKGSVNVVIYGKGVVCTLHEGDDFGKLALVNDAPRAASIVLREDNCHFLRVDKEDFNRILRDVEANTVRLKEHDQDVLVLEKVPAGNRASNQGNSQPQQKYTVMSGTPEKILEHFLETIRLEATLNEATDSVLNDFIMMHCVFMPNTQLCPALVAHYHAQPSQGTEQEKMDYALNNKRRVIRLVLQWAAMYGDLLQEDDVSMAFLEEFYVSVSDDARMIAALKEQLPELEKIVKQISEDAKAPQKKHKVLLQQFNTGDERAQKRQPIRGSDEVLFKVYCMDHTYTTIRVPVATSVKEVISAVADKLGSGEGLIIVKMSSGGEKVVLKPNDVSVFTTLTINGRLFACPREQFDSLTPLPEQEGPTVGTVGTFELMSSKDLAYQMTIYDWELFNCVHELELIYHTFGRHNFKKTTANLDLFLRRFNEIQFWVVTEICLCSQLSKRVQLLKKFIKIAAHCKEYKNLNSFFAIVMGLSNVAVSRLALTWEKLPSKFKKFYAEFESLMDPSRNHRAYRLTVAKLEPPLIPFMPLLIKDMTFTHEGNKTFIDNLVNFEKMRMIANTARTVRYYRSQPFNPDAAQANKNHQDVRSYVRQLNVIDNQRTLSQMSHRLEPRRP

[14] = biological target: Rap guanine nucleotide exchange factor 4 (Homo sapiens) (UniProt Q8WZA2); test: Confirmatory qHTS for antagonist of cAMP-regulated guanine nucleotide exchange factor 4 (EPAC2) (AID 1645885); further: nearly all actives have a fitted effect of over 25% in size
[15] = biological target: Rap guanine nucleotide exchange factor 3 (Homo sapiens) (UniProt O95398); test: Counterscreen qHTS for antagonist of cAMP-regulated guanine nucleotide exchange factor 3 (EPAC1) (AID 1645888);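 further: fluorescence loss as bound BODIPY-GDP is released from Rap1B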
Method in brief: (§1)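 Rap1B–BODIPY-GDP (250 nM) with 50 uM GDP; compounds pin-transferred to 9.74 nM–152 uM final (activator) or from 7.32 nM upwards (inhibitor). Fluorescence Ex/Em 480/540 nm read at 5 and 30 min, then after adding cAMP or buffer, at room temperature.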

[16] = biological target: Rap guanine nucleotide exchange factor 3 (Homo sapiens) (UniProt O95398); test: Counterscreen qHTS for agonist of cAMP-regulated guanine nucleotide exchange factor 3 (EPAC1) (AID 1645889); further: nearly all actives have a fitted effect of over 40% in size
Method in brief: as §1

## CC1(C#N)CCN(c2c(C(=O)N3CCC(C(=O)C4CC4)CC3)cnc3cc(F)c(F)cc23)CC1
[1]
  Potency: 9.52 µM (active)

## Cc1ccc([S+](=O)([O-])NC2CC(C)(C)CC(C)(C)C2)cc1
[1]
  Potency: 2.13 µM (active)

## CCOc1cc(C(Nc2cc(C)ccn2)c2ccc3cccnc3c2O)ccc1OC (stereo not given)
[1]
  Potency: 12.6 µM (active)

## CC1=C(C(=O)Nc2cccc(-c3ccn[nH]3)c2)C(c2ccccc2Cl)N=C(Nc2nc3ccccc3o2)N1 (stereo not given)
[1]
  Potency: 0.477 µM (active)

## COc1ccc(NC(=O)CSc2nnc(NC(=O)NC3CCCCC3)s2)cc1OC
[1]
  Potency: 21.3 µM (active)

## Cc1cccc2nc(-c3ccccn3)c(Nc3ccccc3)n12
[1]
  Potency: 1.2 µM (active)

## COc1ccc(OCC(=O)Nc2cc(-c3nc4ccccc4s3)ccc2C)cc1
[1]
  Potency: 0.379 µM (active)

## COc1ccc(-c2cn3cccnc3n2)cc1NC(=O)c1cc(C)cc(C)c1
[1]
  Potency: 4.77 µM (active)

## CCOC(C(=O)N(C)CCN(C)CCc1ccccc1)(c1ccccc1)c1ccccc1
[1]
  Potency: 6.01 µM (active)

## C=CC1=C(C(=O)O)N2C(=O)[C@@H](NC(=O)/C(=N\OCC(=O)O)c3csc(N)n3)[C@H]2SC1
[2]
  Potency: 4.11 µM (active)
[3]
  Potency: 7.52 µM (active)
[4]
  Potency: 4.74 µM (active)
[5]
  Potency: 19 µM (active)
[6]
  Potency: inactive
[1]
  Potency: inactive
[7]
  Potency: 7.18 µM (active)
[8]
  Potency: inactive

## Oc1ccc(C2(c3ccccc3F)CCC(F)(F)CC2)cc1
[9]
  Potency: 12 µM (active)
[1]
  Potency: 2.13 µM (active)

## COc1ccc(Nc2ncnc3sc4c(c23)CCCC4)cc1
[10]
  Potency: 15.8 µM (active)

## CCOc1ccc(S(=O)(=O)NCc2ccc3c(c2)CCN3C(=O)c2ccc(C)cc2)cc1
[1]
  Potency: 0.301 µM (active)

## Fc1cc(Nc2nc(-c3ccncc3)nc3ccccc23)ccc1N1CCNCC1
[10]
  Potency: 21.8 µM (active)

## COc1cc2nc(N3CCCCC3)nc(NC3CC3)c2cc1OC
[10]
  Potency: 34.5 µM (active)

## Cc1ccc(-n2ncc3c(NCCO)ncnc32)cc1Cl
[10]
  Potency: 31.6 µM (active)

## COc1cc2nc(N3CCCC3)nc(NC3CC3)c2cc1OC
[10]
  Potency: 38.8 µM (active)

## CC(C)CCNc1ncnc2c1cnn2-c1cccc(Cl)c1
[10]
  Potency: 14.1 µM (active)

## COc1ccccc1NC(=O)CSc1nc(-c2ccc(C(C)(C)C)cc2)c(C#N)c(=O)[nH]1
[1]
  Potency: 0.756 µM (active)
[11]
  Potency: 67.5 µM (active)
[12]
  Potency: inactive
[13]
  Potency: inactive
[14]
  outcome: inactive [at 12.7 µM]
[15]
  Potency: inactive
[16]
  Potency: inactive

## S=C(Nc1ccccn1)c1ccccn1
[10]
  Potency: 10.3 µM (active)

## COc1cc2c(NC3CCN(C(C)C)CC3)nc(N3CCCN(CC4CCCCC4)CC3)nc2cc1OCCCN1CCCCC1
[10]
  Potency: 43.5 µM (active)

## Cc1cccc(Cc2c(C)nc3c(-c4ccccc4)c(C)[nH]n3c2=O)c1
[1]
  Potency: inactive

## Clc1ccc(-c2noc3ncnc(NC4CCCCC4)c23)cc1
[10]
  Potency: 15.8 µM (active)

## O=C(Nc1noc2ccccc12)c1ccc(F)cc1
[10]
  Potency: 39.8 µM (active)

## Cc1cc(C)n2c(Nc3c(C)cccc3C)c(-c3ccsc3)nc2n1
[10]
  Potency: inactive

## CCCn1c(/C=C/c2ccccc2)nc2ccccc21
[10]
  Potency: inactive

## CCOc1ccc(/C=C/c2nc3ccccc3n2S(=O)(=O)c2cccc(Cl)c2)cc1
[10]
  Potency: 12 µM (active)

## c1csc(-c2nc3ccccn3c2Nc2ccc3c(c2)OCCO3)c1
[10]
  Potency: 6.49 µM (active)

## CC(C)(C)c1ccc(-c2nc(SCC(=O)Nc3ccc(Cl)cc3)[nH]c(=O)c2C#N)cc1
[1]
  Potency: 3.01 µM (active)
[11]
  Potency: 84.9 µM (active)
[12]
  Potency: inactive
[13]
  Potency: inactive
[14]
  Potency: inactive
[15]
  Potency: inactive
[16]
  Potency: inactive

## CSc1ccc(/C=C/c2nc3ccccc3n2S(=O)(=O)c2cccc(Cl)c2)cc1
[10]
  Potency: 8.51 µM (active)

## CNc1sc(-c2cccc3ccccc23)nc1C#N
[10]
  Potency: inactive

## COc1cc2c(NC3CCN(C(C)C)CC3)nc(N3CCCN(C4CCCCC4)CC3)nc2cc1OCCCN1CCCCC1
[10]
  Potency: 34.5 µM (active)

## O=C(Nc1noc2ccccc12)c1c(F)cccc1F
[10]
  Potency: inactive

## Cc1c(Cl)ccc2sc(N3CCN(C(=O)C4CC4)CC3)nc12
[10]
  Potency: inactive

## Oc1cccc(Nc2cc(-c3ccccc3)ncn2)c1
[10]
  Potency: 39.8 µM (active)
